Compounds without any hit were thinned out: in the full panel of roughly 83,000, 20% have a hit.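 Each cell line was grown in a 96-well plate and treated with one concentration of compound for 48 hours. Values below 10 were considered active.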 Calls of active or inactive are those of the source.
Assays:
Experiment in all cases: NCI-60 one-dose screen, 48 h (100 = growth as untreated, 0 = no growth, -100 = all killed)
Conditions in all cases: 10 µM unless noted
NCI-H23 lung = test system: NCI-H23 lung
NCI-H226 lung = test system: NCI-H226 lung
NCI-H322M lung = test system: NCI-H322M lung
HOP-62 NSCLC = test system: HOP-62 NSCLC
NCI-H460 lung = test system: NCI-H460 lung
NCI-H522 lung = test system: NCI-H522 lung
A549/ATCC NSCLC = test system: A549/ATCC NSCLC
786-0 renal = test system: 786-0 renal
COLO 205 colon = test system: COLO 205 colon
DU-145 prostate = test system: DU-145 prostate
K-562 leukemia = test system: K-562 leukemia
MALME-3M melanoma = test system: MALME-3M melanoma
MDA-MB-231 breast = test system: MDA-MB-231 breast
RXF 393 renal = test system: RXF 393 renal
SF-268 CNS = test system: SF-268 CNS
SF-295 CNS = test system: SF-295 CNS
SF-539 CNS = test system: SF-539 CNS
UACC-257 melanoma = test system: UACC-257 melanoma
M14 melanoma = test system: M14 melanoma
HCT-15 colon = test system: HCT-15 colon

Measured: growth

Cc1cc2c(cc1[N+](=O)[O-])NC(CNC(C)C)CC2 (stereo not drawn)
inactive: NCI-H23 lung 93.9% | NCI-H226 lung 93.6% | NCI-H322M lung 113% | HOP-62 NSCLC 103% | NCI-H460 lung 107% | NCI-H522 lung 105% | A549/ATCC NSCLC 104% | 786-0 renal 92.9% | COLO 205 colon 120% | DU-145 prostate 105% | K-562 leukemia 96.5% | MALME-3M melanoma 117% | MDA-MB-231 breast 107% | RXF 393 renal 117% | SF-268 CNS 95.1% | SF-295 CNS 102% | SF-539 CNS 103% | UACC-257 melanoma 106% | M14 melanoma 92% | HCT-15 colon 102%

CCCCCCCC/C=C/CCCCCCCC1=NC(C)(C)CN1CCO
active: HOP-62 NSCLC 6.19% | NCI-H460 lung -39.5% | NCI-H522 lung -45.2% | COLO 205 colon -63.9% | K-562 leukemia -51.6% | MDA-MB-231 breast 9.49% | RXF 393 renal -23.4% | SF-539 CNS -5.97% | HCT-15 colon -34.9%
inactive: NCI-H23 lung 47.1% | NCI-H226 lung 83.3% | NCI-H322M lung 50.8% | A549/ATCC NSCLC 24.7% | 786-0 renal 32.3% | DU-145 prostate 64.5% | MALME-3M melanoma 64.9% | SF-268 CNS 46% | SF-295 CNS 30.2% | UACC-257 melanoma 20.1%

CC(=O)n1c2ccccc2c2ccccc21
inactive: NCI-H23 lung 93.7% | NCI-H226 lung 115% | NCI-H322M lung 107% | HOP-62 NSCLC 93.8% | NCI-H460 lung 117% | NCI-H522 lung 108% | A549/ATCC NSCLC 107% | 786-0 renal 90.8% | COLO 205 colon 148% | DU-145 prostate 108% | K-562 leukemia 111% | MALME-3M melanoma 126% | MDA-MB-231 breast 126% | RXF 393 renal 144% | SF-268 CNS 115% | SF-295 CNS 96.7% | SF-539 CNS 107% | UACC-257 melanoma 123% | M14 melanoma 103% | HCT-15 colon 112%

c1ccc(Nc2nnc(-c3cc(-c4cccnc4)n(-c4ccccc4)n3)s2)cc1
active: HCT-15 colon 8.1%
inactive: NCI-H23 lung 78.6% | NCI-H226 lung 99.8% | NCI-H322M lung 109% | HOP-62 NSCLC 99.1% | NCI-H460 lung 80.5% | NCI-H522 lung 71% | A549/ATCC NSCLC 74.1% | 786-0 renal 77.1% | COLO 205 colon 83.3% | DU-145 prostate 94.3% | K-562 leukemia 36.1% | MALME-3M melanoma 83.3% | MDA-MB-231 breast 35.6% | RXF 393 renal 71.8% | SF-268 CNS 113% | SF-295 CNS 40.8% | SF-539 CNS 104% | UACC-257 melanoma 139%

COc1ccc(-c2cc(Cc3cccs3)c(=O)n(Cn3ccc4ccccc43)n2)cc1
inactive: NCI-H23 lung 105% | NCI-H226 lung 104% | NCI-H322M lung 110% | HOP-62 NSCLC 105% | NCI-H460 lung 115% | NCI-H522 lung 95.5% | A549/ATCC NSCLC 104% | 786-0 renal 110% | COLO 205 colon 110% | DU-145 prostate 110% | K-562 leukemia 105% | MALME-3M melanoma 106% | MDA-MB-231 breast 100% | RXF 393 renal 116% | SF-268 CNS 110% | SF-295 CNS 101% | SF-539 CNS 101% | UACC-257 melanoma 103% | M14 melanoma 106% | HCT-15 colon 98.4%

CCn1c2c(c3ccccc31)SC1c3cccn3CCN1C2=S (stereo not drawn)
inactive: NCI-H23 lung 93.7% | NCI-H226 lung 108% | NCI-H322M lung 89.8% | HOP-62 NSCLC 103% | NCI-H460 lung 98.9% | NCI-H522 lung 82.1% | A549/ATCC NSCLC 88.5% | 786-0 renal 102% | COLO 205 colon 109% | DU-145 prostate 102% | K-562 leukemia 105% | MALME-3M melanoma 112% | MDA-MB-231 breast 96.7% | RXF 393 renal 151% | SF-268 CNS 96.4% | SF-295 CNS 106% | SF-539 CNS 97.9% | UACC-257 melanoma 98% | M14 melanoma 94.4% | HCT-15 colon 82.3%

CCCc1cc(=O)n2c(C(=O)Nc3ccccc3OC)c(C(=O)Nc3ccc(F)cc3)sc2n1
inactive: NCI-H23 lung 63% [30 µM] | NCI-H226 lung 62.3% [30 µM] | NCI-H322M lung 57.9% [30 µM] | NCI-H460 lung 44.6% [30 µM] | NCI-H522 lung 46.7% [30 µM] | A549/ATCC NSCLC 16.1% [30 µM] | 786-0 renal 36.2% [30 µM] | COLO 205 colon 72.5% [30 µM] | DU-145 prostate 53.9% [30 µM] | MALME-3M melanoma 64.1% [30 µM] | MDA-MB-231 breast 58.3% [30 µM] | UACC-257 melanoma 76.3% [30 µM] | M14 melanoma 80.6% [30 µM] | HCT-15 colon 79% [30 µM]
active: HOP-62 NSCLC -16.7% [30 µM] | K-562 leukemia 3.51% [30 µM] | RXF 393 renal -19.5% [30 µM] | SF-268 CNS -16.3% [30 µM] | SF-295 CNS -18.7% [30 µM] | SF-539 CNS -47% [30 µM]

COc1ccc2c(c1)[nH]c(=O)c1c3cc(OC)c(OC)cc3cn21
active: NCI-H460 lung 6.39% | NCI-H522 lung -2.16% | A549/ATCC NSCLC -22.1% | COLO 205 colon -34.8% | DU-145 prostate -87.2% | K-562 leukemia 0.148% | RXF 393 renal 0.926% | SF-268 CNS 9.67% | HCT-15 colon -6.44%
inactive: NCI-H23 lung 42.5% | NCI-H226 lung 44.6% | NCI-H322M lung 20.7% | HOP-62 NSCLC 47.4% | 786-0 renal 32.1% | MALME-3M melanoma 56.7% | MDA-MB-231 breast 26.4% | SF-295 CNS 13.6% | SF-539 CNS 10.7% | UACC-257 melanoma 82.6% | M14 melanoma 23.6%

O=C(C(Br)Br)C(Br)C(Br)c1ccccc1 (stereo not drawn)
inactive: NCI-H23 lung 90.1% | NCI-H226 lung 95% | NCI-H322M lung 109% | HOP-62 NSCLC 109% | NCI-H460 lung 104% | A549/ATCC NSCLC 98.5% | 786-0 renal 107% | DU-145 prostate 87.4% | K-562 leukemia 18.9% | MDA-MB-231 breast 109% | RXF 393 renal 25.3% | SF-268 CNS 116% | SF-295 CNS 116% | SF-539 CNS 97.2% | UACC-257 melanoma 57.7% | M14 melanoma 81.5% | HCT-15 colon 20.5%
active: NCI-H522 lung -33.3% | COLO 205 colon 4.54% | MALME-3M melanoma -37.9%

Cc1ccccc1NC(=O)c1cc2ccccc2cc1O
active: MALME-3M melanoma -6.19%
inactive: NCI-H23 lung 10.9% | NCI-H226 lung 77.1% | NCI-H322M lung 24.6% | HOP-62 NSCLC 39.2% | NCI-H460 lung 38% | NCI-H522 lung 12.2% | A549/ATCC NSCLC 39.3% | 786-0 renal 54.9% | COLO 205 colon 119% | DU-145 prostate 20.2% | K-562 leukemia 10.9% | MDA-MB-231 breast 70.6% | RXF 393 renal 22.2% | SF-268 CNS 21.1% | SF-295 CNS 86.4% | SF-539 CNS 64.4% | UACC-257 melanoma 68.1% | M14 melanoma 58.1% | HCT-15 colon 48.5%

O=C1N(C2CCCCC2)C(=O)N1C1CCCCC1
active: MALME-3M melanoma -16.9% | SF-295 CNS -27.9%
inactive: NCI-H23 lung 45.1% | NCI-H226 lung 46% | NCI-H322M lung 35.2% | HOP-62 NSCLC 57.5% | NCI-H460 lung 39% | NCI-H522 lung 17.3% | A549/ATCC NSCLC 34.5% | 786-0 renal 53.5% | COLO 205 colon 62% | DU-145 prostate 38.7% | K-562 leukemia 55.3% | MDA-MB-231 breast 64.3% | RXF 393 renal 43.2% | SF-268 CNS 65.3% | SF-539 CNS 26.5% | UACC-257 melanoma 22.8% | M14 melanoma 30.4% | HCT-15 colon 52.7%

COc1cc(Oc2cc(-c3cccnc3)ccc2NC(=O)Nc2ccc(F)cc2F)cc(OC)c1OC
inactive: NCI-H23 lung 99% | NCI-H226 lung 97% | NCI-H322M lung 112% | HOP-62 NSCLC 96.4% | NCI-H460 lung 99.1% | NCI-H522 lung 94.8% | A549/ATCC NSCLC 94.6% | 786-0 renal 100% | COLO 205 colon 96.9% | DU-145 prostate 113% | K-562 leukemia 96.6% | MALME-3M melanoma 105% | MDA-MB-231 breast 91.5% | RXF 393 renal 97.5% | SF-268 CNS 107% | SF-295 CNS 110% | SF-539 CNS 105% | UACC-257 melanoma 92.6% | M14 melanoma 110% | HCT-15 colon 111%

CCCc1nn(C)c2c(=O)[nH]c(-c3cc(S(=O)(=O)N4CCN(C)CC4)ccc3OCC)nc12
inactive: NCI-H23 lung 99% | NCI-H226 lung 102% | NCI-H322M lung 101% | HOP-62 NSCLC 104% | NCI-H460 lung 114% | NCI-H522 lung 88.9% | A549/ATCC NSCLC 96.2% | 786-0 renal 98.5% | COLO 205 colon 99.8% | DU-145 prostate 113% | K-562 leukemia 97.9% | MALME-3M melanoma 102% | MDA-MB-231 breast 90.5% | RXF 393 renal 120% | SF-268 CNS 119% | SF-295 CNS 93% | SF-539 CNS 111% | UACC-257 melanoma 97.9% | M14 melanoma 102% | HCT-15 colon 103%

Clc1ccc(CCC(Cn2ccnc2)Sc2c(Cl)cccc2Cl)cc1 (stereo not drawn)
inactive: NCI-H23 lung 42.5% | NCI-H226 lung 90.6% | NCI-H322M lung 81.3% | HOP-62 NSCLC 83% | NCI-H460 lung 47.3% | NCI-H522 lung 20.3% | A549/ATCC NSCLC 61.2% | 786-0 renal 56.4% | COLO 205 colon 57.7% | DU-145 prostate 94.2% | K-562 leukemia 30.5% | MALME-3M melanoma 60.3% | MDA-MB-231 breast 55.5% | RXF 393 renal 67.4% | SF-268 CNS 87.1% | SF-295 CNS 43.4% | SF-539 CNS 91.5% | UACC-257 melanoma 83.4% | M14 melanoma 54.9% | HCT-15 colon 34%

COC1=CC(c2ccc[nH]2)=N/C1=C\c1[nH]c(C)c(C(=O)CCC(=O)Oc2ccc3c(c2)CCC2C3CC[C@]3(C)C(=O)CC[C@@H]23)c1C (stereo partly drawn)
inactive: NCI-H23 lung 73.5% | NCI-H226 lung 87.6% | NCI-H322M lung 81.4% | HOP-62 NSCLC 80.2% | NCI-H460 lung 48.3% | NCI-H522 lung 57.3% | A549/ATCC NSCLC 49.9% | 786-0 renal 75.8% | COLO 205 colon 87.9% | DU-145 prostate 28.5% | K-562 leukemia 39.2% | MALME-3M melanoma 103% | RXF 393 renal 93.1% | SF-268 CNS 52.6% | SF-295 CNS 86.4% | SF-539 CNS 83.7% | UACC-257 melanoma 106% | M14 melanoma 104% | HCT-15 colon 45.6%
active: MDA-MB-231 breast 1.14%
